Experimental data: PubChem BioAssay (EPA / NIEHS)
Results filed as inconclusive are left out. Activity calls are given as the source filed them. Rule for the calls, unless noted: active = hit-call score of the fitted dose curve at least 0.9, where 1 is the maximum; inconclusive = response in the unintended direction; inactive = score below 0.9.

Each molecule was assayed against human Peroxisome Proliferator-activated Receptor alpha (PPARa), PPARA (gene 5465) (UniProt Q07869) (assay: ATG_PPARa_TRANS: Attagene TRANS-FACTORIAL HepG2 Assay for human Peroxisome Proliferator-activated Receptor alpha (PPARa) (AID 2283001)). Conditions: not given.
Method in brief: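 Exposure: 24 h, transiently transfected HepG2 cells. Endpoint: GAL4-UAS reporter mRNA, RT-PCR with capillary electrophoresis fluorescence. Baseline: DMSO; increases fitted.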

Chain of human Peroxisome Proliferator-activated Receptor alpha (PPARa), PPARA (gene 5465) (Q07869 whole entry, looked up, the tested form may be a part): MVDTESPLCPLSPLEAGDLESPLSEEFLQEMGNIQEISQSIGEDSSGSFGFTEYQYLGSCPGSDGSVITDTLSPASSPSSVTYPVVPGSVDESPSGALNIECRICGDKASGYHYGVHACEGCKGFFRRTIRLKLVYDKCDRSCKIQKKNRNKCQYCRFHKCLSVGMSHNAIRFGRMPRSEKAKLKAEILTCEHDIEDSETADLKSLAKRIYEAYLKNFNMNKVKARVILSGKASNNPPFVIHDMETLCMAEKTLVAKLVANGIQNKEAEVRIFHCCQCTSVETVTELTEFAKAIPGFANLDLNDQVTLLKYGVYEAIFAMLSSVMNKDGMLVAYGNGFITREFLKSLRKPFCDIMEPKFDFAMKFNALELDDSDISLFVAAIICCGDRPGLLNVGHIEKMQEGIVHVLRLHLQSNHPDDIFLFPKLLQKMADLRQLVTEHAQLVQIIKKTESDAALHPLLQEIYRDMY

Compound	outcome
Nc1ccc(Oc2ccc(N)cc2)cc1	inactive
ClC1=C(Cl)[C@]2(Cl)[C@H]3[C@H]([C@@H]4C=C[C@H]3C4)[C@@]1(Cl)C2(Cl)Cl	inactive
CCCCCOC(=O)c1ccccc1C(=O)OCCCCC	inactive
CCC(C)c1ccc(O)cc1 (configuration not stated)	inactive
c1ccc2c(c1)oc1ccccc12	inactive
CCC12COCN1COC2	inactive
c1ccc2c(c1)-c1cccc3cccc-2c13	inactive
Nc1ccc(Cl)cc1N	inactive
CCOC(=O)[C@]1(c2ccccc2)Oc2ccccc2[C@@H]1N	inactive
CN(C)C(=O)Nc1ccc(Cl)cc1	inactive
CCCCCCCCOC(=O)c1ccc(C(=O)OCCCCCCCC)c(C(=O)OCCCCCCCC)c1	inactive
CN(C)c1ccc(C(=O)c2ccc(N(C)C)cc2)cc1	inactive
Clc1ccc(C(c2ccc(Cl)cc2)C(Cl)Cl)cc1	inactive
Nc1ccc(Cc2ccc(N)cc2)cc1	inactive
Cc1cccc(N)c1N	inactive
O=Cc1ccco1	inactive
c1ccc(NNc2ccccc2)cc1	inactive
Oc1ccccc1Cl	inactive
CC(C)COC(=O)c1ccccc1C(=O)OCC(C)C	inactive
O=[N+]([O-])c1ccc(Oc2ccc(Cl)cc2Cl)cc1	inactive

Each molecule was assayed against human Peroxisome Proliferator-activated Receptor delta (PPARd), PPARD (gene 5467) (UniProt Q03181) (assay: ATG_PPARd_TRANS: Attagene TRANS-FACTORIAL HepG2 Assay for human Peroxisome Proliferator-activated Receptor delta (PPARd) (AID 2283002)). Conditions: not given.
Method in brief: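 Multiplexed trans-activation format: HepG2 liver cells expressing exogenous NR-Gal4 chimeras and GAL4-UAS reporters were exposed for 24 h. Reporter mRNA was detected by RT-PCR with capillary electrophoresis fluorescence; activity fitted as gain of signal relative to DMSO.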

Chain of human Peroxisome Proliferator-activated Receptor delta (PPARd), PPARD (gene 5467) (Q03181 whole entry, looked up, the tested form may be a part): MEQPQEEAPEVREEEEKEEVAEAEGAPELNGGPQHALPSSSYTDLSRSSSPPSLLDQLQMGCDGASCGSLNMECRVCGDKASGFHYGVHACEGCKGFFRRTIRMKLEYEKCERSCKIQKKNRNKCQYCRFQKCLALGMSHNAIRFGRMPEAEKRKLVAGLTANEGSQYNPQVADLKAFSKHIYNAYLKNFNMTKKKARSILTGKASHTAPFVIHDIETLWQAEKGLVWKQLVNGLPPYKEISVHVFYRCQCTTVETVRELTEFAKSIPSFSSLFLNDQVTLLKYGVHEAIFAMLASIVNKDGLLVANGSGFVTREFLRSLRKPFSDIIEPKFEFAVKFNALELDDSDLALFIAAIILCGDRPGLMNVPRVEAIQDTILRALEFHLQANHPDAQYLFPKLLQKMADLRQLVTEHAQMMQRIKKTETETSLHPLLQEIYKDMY

Compound	outcome
Clc1ccc(C(c2ccc(Cl)cc2)C(Cl)(Cl)Cl)cc1	inactive
ClC1=C(Cl)[C@]2(Cl)[C@H]3[C@H]([C@@H]4C=C[C@H]3C4)[C@@]1(Cl)C2(Cl)Cl	inactive
CC(C)(C)C(O)(CCc1ccc(Cl)cc1)Cn1cncn1 (configuration not stated)	inactive
OCCOCCO	inactive
ClC1=C(Cl)C2(Cl)C3C(Cl)C=CC3C1(Cl)C2(Cl)Cl (configuration not stated)	inactive
c1ccc2c(c1)oc1ccccc12	inactive
CCC12COCN1COC2	inactive
c1ccc2c(c1)-c1cccc3cccc-2c13	inactive
O=C(Nc1ccccc1)c1ccccc1I	inactive
CN(C)C(=O)Nc1ccc(Cl)cc1	inactive
O=Cc1ccco1	inactive
c1ccc(NNc2ccccc2)cc1	inactive
O=[N+]([O-])c1ccc(Oc2ccc(Cl)cc2Cl)cc1	inactive
N#CC(Br)Br	inactive

Each molecule was assayed on Intercellular Adhesion Molecule 1 (ICAM1), ICAM1 (gene 3383) (assay: BSK_3C_ICAM1: BioMAP Diversity Plus: 3C Assay for Intercellular Adhesion Molecule 1 (ICAM1) Biomarker Activity (AID 2283003; active = hit-call score of the fitted dose curve at least 0.9, where 1 is the maximum; inactive = score below 0.9)). Conditions: primary human endothelial cells (HUVEC); actives raise or lower the signal.
Method in brief: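 ELISA read-out of ICAM-1; HUVEC (primary human), 3C system, 24 h post-dosing; bidirectional fit vs DMSO baseline.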

Compound	AC50	outcome
Clc1ccc(C(c2ccc(Cl)cc2)C(Cl)(Cl)Cl)cc1	34.7 µM (active)	–
Nc1ccc(Oc2ccc(N)cc2)cc1	–	inactive
ClC1=C(Cl)[C@]2(Cl)[C@H]3[C@H]([C@@H]4C=C[C@H]3C4)[C@@]1(Cl)C2(Cl)Cl	35 µM (active)	–
CCCCCOC(=O)c1ccccc1C(=O)OCCCCC	–	inactive
CC(C)(C)C(O)(CCc1ccc(Cl)cc1)Cn1cncn1 (configuration not stated)	–	inactive
OCCOCCO	–	inactive
Brc1ccc(Oc2ccccc2)cc1	–	inactive
ClC1=C(Cl)C2(Cl)C3C(Cl)C=CC3C1(Cl)C2(Cl)Cl (configuration not stated)	30.2 µM (active)	–
CCC(C)c1ccc(O)cc1 (configuration not stated)	–	inactive
c1ccc2c(c1)oc1ccccc12	–	inactive
CCC12COCN1COC2	–	inactive
c1ccc2c(c1)-c1cccc3cccc-2c13	–	inactive
Nc1ccc(Cl)cc1N	–	inactive
O=C(Nc1ccccc1)c1ccccc1I	–	inactive
CCOC(=O)[C@]1(c2ccccc2)Oc2ccccc2[C@@H]1N	–	inactive
CN(C)C(=O)Nc1ccc(Cl)cc1	–	inactive
CCCCCCCCOC(=O)c1ccc(C(=O)OCCCCCCCC)c(C(=O)OCCCCCCCC)c1	–	inactive
CN(C)c1ccc(C(=O)c2ccc(N(C)C)cc2)cc1	–	inactive
Clc1ccc(C(c2ccc(Cl)cc2)C(Cl)Cl)cc1	37.9 µM (active)	–
Nc1ccc(Cc2ccc(N)cc2)cc1	–	inactive
Cc1cccc(N)c1N	–	inactive
O=P(OCCCl)(OCCCl)OCCCl	–	inactive
O=Cc1ccco1	–	inactive
c1ccc(NNc2ccccc2)cc1	–	inactive
Oc1ccccc1Cl	–	inactive
CC(C)COC(=O)c1ccccc1C(=O)OCC(C)C	–	inactive
O=[N+]([O-])c1ccc(Oc2ccc(Cl)cc2Cl)cc1	–	inactive
N#CC(Br)Br	–	inactive
